# Several values for one entry are separate records, joined by “and”; a condition that tells them apart may be missing. Identical values can stand only once. Records with an inconclusive call do not appear. A call without a number means that no potency is given here. Unmarked numbers belong to inactive results. Activity calls are given as the source filed them. Unless noted, the call rests on the fitted dose curve; in most records, active means well fitted curve in the direction sought with a large enough effect; inconclusive means small, poorly fitted or top-dose-only effect, or another doubt; inactive means no such curve, though single readings can be large; an effect the other way counts as inactive or inconclusive.
# Tests used:
# [1] = target: Cellular tumor antigen p53 (Homo sapiens) (UniProt P04637); assay: Primary qHTS for small molecule compounds that upregulate eGFP-tagged delta133p53alpha (in N-terminal) cells. (AID 2060322); conditions: NCI-H358 eGFP-delta133p53alpha fluorescence, 24 h; activation: active compounds read high; further: potency means the concentration at half of the fitted maximal effect; nearly all actives have a fitted effect of over 75% in size
# Sequence of Cellular tumor antigen p53 (Homo sapiens) (P04637 whole entry, looked up): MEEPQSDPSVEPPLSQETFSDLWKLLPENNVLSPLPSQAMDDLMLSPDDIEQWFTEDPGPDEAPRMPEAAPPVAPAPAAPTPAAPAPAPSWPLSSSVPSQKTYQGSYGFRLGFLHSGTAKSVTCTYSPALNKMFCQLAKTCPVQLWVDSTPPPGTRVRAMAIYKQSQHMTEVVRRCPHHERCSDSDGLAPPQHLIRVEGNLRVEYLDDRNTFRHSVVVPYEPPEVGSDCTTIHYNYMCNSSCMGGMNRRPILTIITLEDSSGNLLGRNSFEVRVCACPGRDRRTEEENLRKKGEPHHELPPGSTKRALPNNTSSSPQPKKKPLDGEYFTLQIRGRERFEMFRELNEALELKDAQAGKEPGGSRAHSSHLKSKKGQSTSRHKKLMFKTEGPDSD
# How it was run: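 NCI-H358 cells pre-induced 24 h with 10 ng/ml doxycycline for eGFP-delta133p53alpha, plated dox-free and exposed 24 h at 37C to titrated compounds. Fixed, Hoechst-stained; gated GFP peak intensity by laser scanning cytometry, normalized to DMSO (0%) and 57.5 uM 5-azacytidine (100%).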
# [2] = BET inhibitor-based combinations targeting novel dependencies in MECOM-rearranged (r) AML: SET-2 cell line (AID 2202231); conditions: SET-2 AML cells viability, CellTiter-Glo luminescence, 48 h; viability: active compounds read low, concentration not given here; further: nearly all actives have a fitted effect of over 35% in size; further: potency means the concentration at half of the fitted maximal effect
# How it was run: (§1)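 500 cells/well; 11-pt dose curve; 48 h, standard incubator; CellTiter-Glo luminescence after 15 min RT; DMSO/empty-well normalization; AUC plus Z-AUC (mean-centered within each line).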
# [3] = BET inhibitor-based combinations targeting novel dependencies in MECOM-rearranged (r) AML: OCI-AML3 cell line (AID 2202232); conditions: Potency: OCI-AML3 viability; further: nearly all actives have a fitted effect of over 35% in size; further: potency means the concentration at half of the fitted maximal effect
# How it was run: as §1
# [4] = BET inhibitor-based combinations targeting novel dependencies in MECOM-rearranged (r) AML: HNT-34 cell line (AID 2202234); further: nearly all actives have a fitted effect of over 35% in size; further: potency means the concentration at half of the fitted maximal effect
# How it was run: (§2)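 Cells were plated at 500 per well and exposed to each drug across an 11-point dose range for 48 hr at standard incubator conditions. Viability was read by CellTiter-Glo luminescence, and activity was expressed as AUC and per-cell-line Z-transformed AUC.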
# [5] = BET inhibitor-based combinations targeting novel dependencies in MECOM-rearranged (r) AML: UCSD-AML1 cell line (AID 2202235); further: nearly all actives have a fitted effect of over 40% in size; further: potency means the concentration at half of the fitted maximal effect
# How it was run: as §2
# [6] = BET inhibitor-based combinations targeting novel dependencies in MECOM-rearranged (r) AML: AML-191 cell line (AID 2202236; further: nearly all actives have a fitted effect of over 35% in size; further: potency means the concentration at half of the fitted maximal effect)
# How it was run: as §1
# [7] = BET inhibitor-based combinations targeting novel dependencies in MECOM-rearranged (r) AML: AML-194 cell line (AID 2202237; further: nearly all actives have a fitted effect of over 40% in size; further: potency means the concentration at half of the fitted maximal effect)
# How it was run: as §1
# [8] = target: Aldehyde dehydrogenase, mitochondrial (Homo sapiens) (UniProt P05091); assay: qHTS for Inhibitors of the Aldehyde Dehydrogenase Family (ALDH2) Confirmatory screens (AID 2061303; active means well fitted inhibition curve with a large enough effect; title and protocol of this record describe different tests; further: nearly all actives have a fitted effect of over 45% in size; further: potency means the concentration at half of the fitted maximal effect)
# [9] = target: Aldehyde dehydrogenase, mitochondrial (Homo sapiens) (UniProt P05091); assay: qHTS for Inhibitors of the Aldehyde Dehydrogenase Family (ALDH2) Primary screen (AID 2061308); further: nearly all actives have a fitted effect of over 55% in size; further: potency means the concentration at half of the fitted maximal effect
# [10] = target: Retinaldehyde dehydrogenase 3 (Homo sapiens) (UniProt P47895); assay: qHTS for Inhibitors of the Aldehyde Dehydrogenase Family (ALDH1A3) Primary screen (AID 2061315)
# [11] = target: Aldehyde dehydrogenase 1A1 (Homo sapiens) (UniProt P00352); assay: qHTS for Inhibitors of the Aldehyde Dehydrogenase Family (ALDH1A1) Confirmatory screens (AID 2061316); further: nearly all actives have a fitted effect of over 65% in size; further: potency means the concentration at half of the fitted maximal effect
# [12] = qHTS for Inhibitors of the Aldehyde Dehydrogenase Family (ALDH1A2, ALDH1A3, ALDH2, ALDH3A1) (AID 2061307); further: nearly all actives have a fitted effect of over 50% in size
# [13] = target: Retinaldehyde dehydrogenase 3 (Homo sapiens) (UniProt P47895); assay: qHTS for Inhibitors of the Aldehyde Dehydrogenase Family (ALDH1A3) Confirmatory screens (AID 2061311); further: nearly all actives have a fitted effect of over 60% in size; further: potency means the concentration at half of the fitted maximal effect
# [14] = target: Retinal dehydrogenase 2 (Homo sapiens) (UniProt O94788); assay: qHTS for Inhibitors of the Aldehyde Dehydrogenase Family (ALDH1A2) Confirmation screens (AID 2061314); further: nearly all actives have a fitted effect of over 65% in size; further: potency means the concentration at half of the fitted maximal effect
# [15] = target: Aldehyde dehydrogenase, mitochondrial (Homo sapiens) (UniProt P05091); assay: qHTS for Inhibitors of the Aldehyde Dehydrogenase Family (ALDH2) Validation screens (AID 2061302; active means well fitted inhibition curve with a large enough effect; title and protocol of this record describe different tests)
# [16] = target: Retinaldehyde dehydrogenase 3 (Homo sapiens) (UniProt P47895); assay: qHTS for Inhibitors of the Aldehyde Dehydrogenase Family (ALDH1A3) Validation screen (AID 2061312); further: nearly all actives have a fitted effect of over 45% in size
# [17] = BET inhibitor-based combinations targeting novel dependencies in MECOM-rearranged (r) AML: MV-4-11 cell line (AID 2202233); further: nearly all actives have a fitted effect of over 45% in size; further: potency means the concentration at half of the fitted maximal effect
# How it was run: as §2
compound,measurement,setting,value
C[C@@H]1C[C@@H]([C@H](O)CC2CC(=O)NC(=O)C2)C(=O)[C@@H](C)C1,Potency,[1],4.37 µM (active) and 968 nM (active)
same,Potency,[2],296 nM (active)
same,Potency,[3],1660 nM (active)
same,Potency,[4],263 nM (active)
same,Potency,[5],263 nM (active)
same,Potency,[6],742 nM (active)
same,Potency,[7],833 nM (active)
CCOc1ccc(CCNC(=O)c2cc3cnccc3n2Cc2cccc(C)n2)cc1OCC,Potency,[8],inactive
same,Potency,[9],inactive
same,Potency,[10],inactive
same,Potency,[11],inactive
CC(=O)c1ccc(N=[N+]=[N-])cc1,Potency,[12],8960 nM (active)
Cc1ccc(S(=O)(=O)N[C@@H](CCCCN)C(=O)CCl)cc1,Potency,[8],inactive
same,Potency,[12],inactive
same,Potency,[13],inactive
same,Potency,[14],12700 nM (active)
C[C@@H]1Cc2c(Cl)cc(C(=O)N[C@@H](Cc3ccccc3)C(=O)O)c(O)c2C(=O)O1,Potency,[8],inactive
same,Potency,[12],inactive
same,Potency,[9],inactive
same,Potency,[14],inactive
same,Potency,[10],inactive
O=c1[nH]c(CN2CCNCC2)nc2ccccc12,Potency,[12],inactive
CN1CCN(c2cnc3c(O)ccc(C(=O)O)c3c2)CC1,Potency,[8],inactive
same,Potency,[12],inactive
same,Potency,[9],inactive
same,Potency,[13],12700 nM (active)
same,Potency,[10],inactive
CCC1(c2ccc(N)cc2)CCC(=O)NC1=O (stereo not drawn),Potency,[15],inactive
same,Potency,[16],inactive
same,viability,[2],114%
same,Potency,[17],inactive
same,Potency,[4],inactive
N#Cc1c(-c2cc(F)cc(-c3no[n+]([O-])c3C#N)c2)no[n+]1[O-],Potency,[8],357 nM (active)
same,Potency,[14],1590 nM (active)
same,Potency,[11],11300 nM (active)
COc1cc(O)c2c(c1)CCC[C@@H](O)[C@H](O)C(=O)/C=C\C[C@H](C)OC2=O,Potency,[8],inactive
same,Potency,[9],inactive
same,Potency,[13],inactive
same,Potency,[14],inactive
same,Potency,[10],inactive
N[C@@H](Cn1oc(=O)[nH]c1=O)C(=O)O,Potency,[15],inactive
same,Potency,[16],inactive
N#Cc1c(-c2cccc(-c3no[n+]([O-])c3C#N)c2)no[n+]1[O-],Potency,[8],1270 nM (active)
same,Potency,[9],282 nM (active)
same,Potency,[14],1270 nM (active)
same,Potency,[10],inactive
same,Potency,[11],12700 nM (active)
CC(=O)c1cccc(N=[N+]=[N-])c1,Potency,[12],inactive
CCc1nn2c(=O)cc(C3=CCNCC3)nc2s1,Potency,[12],inactive
Cc1cccc(C)c1OP(=O)(OCc1c(-c2ccccc2)no[n+]1[O-])Oc1c(C)cccc1C,Potency,[8],1120 nM (active)
same,Potency,[12],5040 nM (active)
same,Potency,[13],12700 nM (active)
same,Potency,[14],12700 nM (active)
same,Potency,[10],inactive
N#Cc1c(-c2ccc([N+](=O)[O-])o2)no[n+]1[O-],Potency,[8],2820 nM (active)
same,Potency,[12],10100 nM (active)
same,Potency,[9],3160 nM (active)
same,Potency,[13],7940 nM (active)
same,Potency,[14],15800 nM (active)
same,Potency,[11],2250 nM (active)
CC(=O)N(C)CC#CCN1CCC(O)CC1,Potency,[12],inactive
C=C(C)[C@H]1Cc2c(ccc3c2O[C@@H]2COc4cc(OC)c(OC)cc4[C@@H]2C3=O)O1,Potency,[15],inactive
same,Potency,[3],332 nM (active)
same,Potency,[17],417 nM (active)
same,Potency,[4],833 nM (active)
same,Potency,[5],934 nM (active)
same,Potency,[7],934 nM (active)
N[C@@]1(c2ccccc2Cl)CCC=CC1=O,Potency,[12],inactive
NC(N)=Nc1ccc2[nH]c3c(c2c1)C[C@@]1(O)C2Cc4ccc(O)c5c4[C@@]1(CCN2CC1CC1)[C@H]3O5,Potency,[12],inactive
CC(=O)OCC1=C(C(=O)O)N2C(=O)C(NC(=O)CCCC(N)C(=O)O)C2SC1 (stereo not drawn),Potency,[8],inactive
same,Potency,[13],inactive
CCC1(C2=NCCN2)Cc2ccccc2O1 (stereo not drawn),Potency,[15],inactive
same,Potency,[16],inactive
CCOc1ccc(CCNC(=O)c2cc3ncccc3n2Cc2cccc(C)n2)cc1OCC,Potency,[8],inactive
same,Potency,[12],inactive
same,Potency,[9],inactive
same,Potency,[14],inactive
same,Potency,[10],inactive
O=C(CNC12CC3CC(CC(C3)C1)C2)c1ccc(Cl)cc1,Potency,[12],inactive
CCOc1ccc(CCNC(=O)c2cc3cccnc3n2Cc2cccc(C)n2)cc1OCC,Potency,[8],inactive
same,Potency,[9],inactive
same,"activity change, negative = inhibition",[13],-11.9% [at 0.022 µM]
same,Potency,[10],inactive
NN=C(N)N,Potency,[15],inactive
same,Potency,[16],inactive
same,viability,[2],108%
same,Potency,[3],inactive
same,Potency,[17],inactive
same,Potency,[4],inactive
same,Potency,[5],inactive
same,Potency,[6],inactive
same,Potency,[7],inactive
COc1ccc(-c2nc(CS(=O)CC(=O)N3CCC4(CC3)OCCO4)c(C)o2)cc1 (stereo not drawn),Potency,[12],inactive
N#C/C(=C\c1ccc(O)c(O)c1)C(N)=S,Potency,[8],8960 nM (active)
same,Potency,[12],3180 nM (active)
same,Potency,[13],1010 nM (active)
same,Potency,[14],5650 nM (active)
same,Potency,[11],1420 nM (active)
CN1C(=O)CCS(=O)(=O)C1c1ccc(Cl)cc1 (stereo not drawn),Potency,[15],inactive
same,Potency,[16],inactive
same,viability,[2],123%
same,Potency,[17],inactive
same,Potency,[5],inactive
same,Potency,[6],inactive
same,Potency,[7],inactive
Ic1ccccc1CNC1C2CCN(CC2)C1C(c1ccccc1)c1ccccc1 (stereo not drawn),Potency,[15],inactive
same,Potency,[16],inactive
CCCCCn1c(C)c(C(=O)c2ccc(OC)c3ccccc23)c2ccccc21,Potency,[12],inactive
NCC(CC(=O)O)c1ccc(Cl)cc1 (stereo not drawn),Potency,[15],inactive
same,Potency,[16],inactive
CN[C@@H]1C[C@@H](c2ccc(Cl)c(Cl)c2)c2ccccc21,Potency,[15],inactive
same,Potency,[16],inactive
CO[C@@H]1C[C@H](O[C@H]2CC[C@]3(C)C4CC[C@]5(C)[C@@H](C6=CC(=O)OC6)[C@@H](OC(C)=O)C[C@]5(O)C4CC[C@@H]3C2)OC(C)[C@H]1O (stereo partly drawn),Potency,[12],inactive

# — PubChem BioAssay (NCATS)
